A short description of assay [1]: qHTS assay to identify small molecule antagonists of the sonic hedgehog signaling (Shh) pathway (AID 1259369; calls by dose curve; also: nearly all actives have a fitted effect of over 45% in size; also: potency is read from the fitted curve at half-maximal effect). An outline of the steps: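 NIH/3T3 stable Gli1-Luc clone, 2,000 cells/well, 4hr settle; cpd + conditioned medium 24hr; Luc reagent 30min RT; luminescence.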
For orientation: In qHTS, concentration-response curves come from the screen itself.

The target of assay [2] is Estrogen receptor beta (Homo sapiens) (UniProt Q92731). Kind of assay: qHTS assay to identify small molecule agonists of the estrogen receptor beta (ER-beta) signaling pathway (AID 1259377; active = well fitted activation curve with a large enough effect in the signal ratio in the repeat runs, not every such curve was filed as active; the % refers to the signal ratio). In short, it runs like this: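 Agonist mode cell assay in GripTite HEK293T cells expressing an ER-beta fusion that drives beta-lactamase from an Upstream Activator Sequence; 16 hr compound exposure at 37C, then 2 h LiveBLAzer B/G FRET substrate at room temperature, fluorescence read-out.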
Chain of Estrogen receptor beta (Homo sapiens) (Q92731 whole entry, looked up, the tested form may be a part): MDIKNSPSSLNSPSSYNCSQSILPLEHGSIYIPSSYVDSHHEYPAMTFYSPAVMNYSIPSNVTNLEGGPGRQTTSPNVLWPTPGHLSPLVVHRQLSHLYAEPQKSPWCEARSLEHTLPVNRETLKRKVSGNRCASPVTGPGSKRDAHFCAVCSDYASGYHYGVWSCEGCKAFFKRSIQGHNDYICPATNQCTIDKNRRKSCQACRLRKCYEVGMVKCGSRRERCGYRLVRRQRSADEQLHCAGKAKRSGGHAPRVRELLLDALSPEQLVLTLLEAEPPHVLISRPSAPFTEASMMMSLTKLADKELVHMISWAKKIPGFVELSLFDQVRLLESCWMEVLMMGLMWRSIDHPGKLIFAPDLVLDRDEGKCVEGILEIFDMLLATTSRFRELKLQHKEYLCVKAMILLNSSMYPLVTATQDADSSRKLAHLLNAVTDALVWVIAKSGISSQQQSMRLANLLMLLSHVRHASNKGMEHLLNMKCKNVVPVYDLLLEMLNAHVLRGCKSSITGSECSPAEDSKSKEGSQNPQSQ

Assay [3] shares this target. Nature of the assay: qHTS assay to identify small molecule antagonists of the estrogen receptor beta (ER-beta) signaling pathway (AID 1259378; active = well fitted inhibition curve with a large enough effect in the signal ratio in the repeat runs, not every such curve was filed as active; the % refers to the signal ratio). An outline of the steps: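 ER-beta-UAS-bla HEK293T cells in 2% charcoal-stripped FBS medium treated with compound plus 1nM final 17-beta-estradiol for 16 hr at 37C. Beta-lactamase reporter read by FRET substrate fluorescence after 2 hours at room temperature.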

Assay [4] can be described thus: qHTS assay to identify small molecule agonists of the androgen receptor (AR) signaling pathway in the presence of an antagonist - cell viability counter screen (AID 1259379).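 Also: MDA-kb2 human breast cancer cells carrying an MMTV luciferase reporter; series mostly up to about 92 µM; nearly all actives have a fitted effect of over 25% in size.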 An outline of the steps: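 MDA-kb2 viability measured by CellTiter-Fluor fluorescence in the same wells as the luciferase signal; nilutamide 3.0uM final; 15-point compound titration; 16 hr at 37C.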

Assay [5] can be described thus: qHTS assay to identify small molecule agonists of the estrogen receptor beta (ER-beta) signaling pathway - cell viability counter screen (AID 1259380). Also: nearly all actives have a fitted effect of over 30% in size. Also: potency is read from the fitted curve at half-maximal effect. In short, it runs like this: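 Measured: luminescence from CellTiter-Glo after 30 min at room temperature, added to wells already read for the LiveBLAzer FRET reporter (2 hr substrate); ER-beta-UAS-bla HEK293T cells had 16 hr compound treatment at 37C, 5% CO2.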

Assay [6] concerns the target Androgen receptor (Homo sapiens) (UniProt P10275). Kind of assay: qHTS assay to identify small molecule agonists of the androgen receptor (AR) signaling pathway in the presence of an antagonist (AID 1259381; calls by dose curve; also: nearly all actives have a fitted effect of over 15% in size). In short, it runs like this:
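Luminescent ONE-Glo read, 30min at room temperature, follows 16hr compound exposure (15 concentrations) of MDA-kb2 cells at 37C, 0% CO2, with nilutamide added at 3.0uM final.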

Assay [7] in a line: qHTS assay to identify small molecule antagonists of the estrogen receptor beta (ER-beta) signaling pathway - cell viability counter screen (AID 1259382). Also: series mostly up to about 92 µM; nearly all actives have a fitted effect of over 55% in size. An outline of the steps:
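Readout: luminescence, CellTiter-Glo, same wells as bla assay. System: ER-beta-UAS-bla GripTite HEK293T, 2% charcoal-stripped FBS. Exposure: compounds plus 1nM 17-beta-estradiol, 16 hr, 37C.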

Assay [8] has as its target Estrogen receptor (Homo sapiens) (UniProt P03372). Nature of the assay: qHTS assay to identify small molecule agonists of the estrogen receptor alpha (ER-alpha) signaling pathway in the presence of an antagonist (AID 1259383; calls by dose curve; also: top concentration of the series differs between compounds; nearly all actives have a fitted effect of over 15% in size). In short, it runs like this:
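Quantitative HTS confirmation: compounds titrated at 15 concentrations onto estrogen-deprived VM7Luc4E2 cells carrying a four-ERE luciferase construct, with ICI-182,780 present at 10.0nM final. Signal is luminescence after 22hr exposure.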

Assay [9] can be described thus: qHTS assay to identify small molecule agonists or antagonists of the thyroid stimulating hormone receptor (TSHR) signaling pathway - wild type cell line counter screen (AID 1259384; calls by dose curve). An outline of the steps: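 Wild-type Hek293 cells, 800/well, 18 h at 37C, then compound with Ro20-1724 for 30 min RT. cAMP by HTRF (cAMP-d2/anti-cAMP cryptate), 1 h RT, fluorescence read. 15 concentrations, triplicates.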

The target of assay [10] is Thyrotropin receptor (Homo sapiens) (UniProt P16473). Kind of assay: qHTS assay to identify small molecule antagonists of the thyroid stimulating hormone receptor (TSHR) signaling pathway (AID 1259385; calls by dose curve; also: nearly all actives have a fitted effect of over 20% in size). An outline of the steps: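 TSHR-HEK293 cells (800/well) plated 18 h, then compounds with Ro20-1724 and TSH at 1.5 ng/mL final, 30 min at room temperature. cAMP quantified by HTRF (cAMP-d2/anti-cAMP-cryptate, 1 h); 15 concentrations in triplicate.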
Chain of Thyrotropin receptor (Homo sapiens) (P16473 whole entry, looked up): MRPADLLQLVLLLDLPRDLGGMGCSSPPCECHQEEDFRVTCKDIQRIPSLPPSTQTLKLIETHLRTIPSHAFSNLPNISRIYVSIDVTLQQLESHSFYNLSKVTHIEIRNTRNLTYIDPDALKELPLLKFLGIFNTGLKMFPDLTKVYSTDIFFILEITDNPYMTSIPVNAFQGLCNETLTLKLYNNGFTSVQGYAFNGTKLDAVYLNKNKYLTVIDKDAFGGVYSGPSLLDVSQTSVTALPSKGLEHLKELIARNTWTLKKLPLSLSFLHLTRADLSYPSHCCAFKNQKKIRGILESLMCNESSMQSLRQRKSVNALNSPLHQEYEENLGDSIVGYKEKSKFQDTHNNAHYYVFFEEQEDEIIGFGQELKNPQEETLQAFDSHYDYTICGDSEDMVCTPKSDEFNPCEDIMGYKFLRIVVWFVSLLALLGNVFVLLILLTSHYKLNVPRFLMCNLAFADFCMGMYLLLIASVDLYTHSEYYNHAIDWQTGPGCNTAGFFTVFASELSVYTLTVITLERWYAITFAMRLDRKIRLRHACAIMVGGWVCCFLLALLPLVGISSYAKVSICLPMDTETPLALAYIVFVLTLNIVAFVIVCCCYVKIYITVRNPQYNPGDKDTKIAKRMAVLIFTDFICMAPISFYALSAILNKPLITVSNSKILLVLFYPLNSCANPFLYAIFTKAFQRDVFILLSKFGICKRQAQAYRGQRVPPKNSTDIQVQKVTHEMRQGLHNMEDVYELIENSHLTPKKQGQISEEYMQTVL

Assay [11] can be described thus: qHTS assay to identify small molecule agonists of the estrogen receptor alpha (ER-alpha) signaling pathway in the presence of an antagonist - cell viability counter screen (AID 1259386).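 Also: series mostly up to about 92 µM; cells exposed to compounds for 22 h at 37 °C before the viability read; nearly all actives have a fitted effect of over 30% in size.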 An outline of the steps: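 The test measures whether compounds kill ER-alpha reporter cells (VM7Luc4E2) under antagonist co-treatment (ICI-182,780, 10.0nM). Fluorescence from CellTiter-Fluor is read after a 22hr exposure.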

Assay [12] concerns the target Progesterone receptor (Homo sapiens) (UniProt P06401). Nature of the assay: qHTS assay to identify small molecule agonists of the progesterone receptor (PR) signaling pathway (AID 1346784; calls by dose curve; also: nearly all actives have a fitted effect of over 30% in size). An outline of the steps: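 Cells (PR-UAS-bla HEK 293T, GripTite) were plated in assay medium containing 2% charcoal-stripped FBS and incubated 6 hr. Test compounds in DMSO were added for 16 hr at 37C. FRET substrate was then loaded for 2 hr at room temperature before fluorescence reading.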

Assay [13] has the same target. Kind of assay: qHTS assay to identify small molecule antagonists of the progesterone receptor (PR) signaling pathway (AID 1346795; active = well fitted inhibition curve with a large enough effect in the signal ratio in the repeat runs, not every such curve was filed as active; the % refers to the signal ratio). An outline of the steps: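 Antagonist mode: compounds tested against 1 nM (final) promegestone stimulation in HEK293T cells expressing PR-UAS-bla reporter, 16 hr at 37C, 5% CO2; beta-lactamase activity detected via B/G FRET substrate after 2 hr at room temperature.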

The nature of assay [14]: qHTS assay to identify small molecule antagonists of the progesterone receptor (PR) signaling pathway - cell viability counter screen (AID 1346798). Also: nearly all actives have a fitted effect of over 50% in size. Also: potency is read from the fitted curve at half-maximal effect. An outline of the steps:
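Counter screen for cytotoxicity: viability of PR-UAS-bla HEK293T cells was measured with CellTiter-Glo luminescence following 16 hr compound exposure in the presence of R5020.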

Assay [15] is described as follows: qHTS assay to identify small molecule agonists of the progesterone receptor (PR) signaling pathway - cell viability counter screen (AID 1346799; calls by dose curve; also: nearly all actives have a fitted effect of over 45% in size). An outline of the steps:
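Cells (PR-UAS-bla HEK293T) are plated at 3,000/well in 2% charcoal-stripped FBS medium, rested 6 hr, dosed and incubated 16 hr at 37C. CellTiter-Glo is then added and luminescence measured after 30 min at room temperature.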

Assay [16] is described as follows: qHTS assay to identify small molecule antagonists of the TGF-beta/Smad signaling pathway - cell viability counter screen (AID 1346824). Also: nearly all actives have a fitted effect of over 50% in size. In short, it runs like this:
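SBE-bla HEK 293T cells, incubated overnight, then compound plus 0.25 ng/mL TGF-beta1 (stock added) for 5 hr at 37 C. Viability was read in the same wells by CellTiter-Glo luminescence after 30 min at room temperature.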

A short description of assay [17]: qHTS assay to identify small molecule agonists of the TGF-beta/Smad signaling pathway - cell viability counter screen (AID 1346829). Also: top concentration of the series differs between compounds; nearly all actives have a fitted effect of over 45% in size. An outline of the steps:
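Compound-treated SBE-bla HEK 293T cells (5 hr, 37 C) were assessed for viability with CellTiter-Glo in parallel with the reporter read.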

A short description of assay [18]: qHTS assay to identify small molecule agonists of the TGF-beta/Smad signaling pathway (AID 1346859; active = well fitted activation curve with a large enough effect in the signal ratio in the repeat runs, not every such curve was filed as active; the % refers to the signal ratio; also: series mostly up to about 77 µM). An outline of the steps:
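Reporter line: HEK 293T with stably integrated SBE-controlled beta-lactamase. Compound exposure lasts 5 hr at 37 C and 5% CO2; substrate loading follows for 2 hr at room temperature, with emission read at 460 and 530 nm.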

Assay [19] concerns the target Thyrotropin-releasing hormone receptor (Homo sapiens) (UniProt P34981). Nature of the assay: qHTS assay to identify small molecule agonists of the thyrotropin-releasing hormone receptor (TRHR) signaling pathway (AID 1346891; calls by dose curve;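 also: HEK293 cells expressing TRHR with calcium dye readout; series mostly up to about 58 µM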). In short, it runs like this: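 Cells: TRHR-Hek293, seeded and incubated 18 h. Dye loading: 2 h at 37 °C. Compound added from DMSO stock by pin tool. Read-out: kinetic calcium fluorescence over 3 min.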

Assay [20] shares this target. Nature of the assay: qHTS assay to identify small molecule antagonists of the thyrotropin-releasing hormone receptor (TRHR) signaling pathway (AID 1346877; active = well fitted inhibition curve with a large enough effect in the repeat runs, not every such curve was filed as active; also: series mostly up to about 51 µM). An outline of the steps: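 Overnight-plated (18 h, 37 °C) HEK293 cells expressing TRHR were dye-loaded 2 h, treated with compound, then stimulated with TRH at 1 nM final. Fluorescence intensity was captured every second for 3 min.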

Records with an inconclusive call do not appear. Calls of active or inactive are those of the source. Unless noted, calls follow the shape of the dose curve; as a rule, active = well fitted curve in the direction sought with a large enough effect in the repeat runs; inconclusive = weak or mixed curves; inactive = no such curve, though single readings can be large; an effect the other way counts as inactive or inconclusive.

Chain of Estrogen receptor (Homo sapiens) (P03372 whole entry, looked up): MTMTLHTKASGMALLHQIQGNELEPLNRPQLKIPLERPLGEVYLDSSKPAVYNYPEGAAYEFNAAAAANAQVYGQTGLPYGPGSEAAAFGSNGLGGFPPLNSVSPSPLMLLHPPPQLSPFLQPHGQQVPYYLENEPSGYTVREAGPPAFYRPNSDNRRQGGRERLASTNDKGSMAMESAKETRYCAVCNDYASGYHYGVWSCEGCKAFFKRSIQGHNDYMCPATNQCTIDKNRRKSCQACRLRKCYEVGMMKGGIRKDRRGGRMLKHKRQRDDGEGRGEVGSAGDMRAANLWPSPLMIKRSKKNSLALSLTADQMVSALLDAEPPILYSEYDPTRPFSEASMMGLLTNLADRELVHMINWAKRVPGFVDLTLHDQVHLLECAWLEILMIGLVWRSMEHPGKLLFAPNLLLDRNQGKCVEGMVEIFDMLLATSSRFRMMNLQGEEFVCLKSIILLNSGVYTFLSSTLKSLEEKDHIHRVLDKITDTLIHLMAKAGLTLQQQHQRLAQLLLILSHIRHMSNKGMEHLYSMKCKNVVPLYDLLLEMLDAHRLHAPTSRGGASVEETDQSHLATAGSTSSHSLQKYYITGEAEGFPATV
Chain of Thyrotropin-releasing hormone receptor (Homo sapiens) (P34981 whole entry, looked up): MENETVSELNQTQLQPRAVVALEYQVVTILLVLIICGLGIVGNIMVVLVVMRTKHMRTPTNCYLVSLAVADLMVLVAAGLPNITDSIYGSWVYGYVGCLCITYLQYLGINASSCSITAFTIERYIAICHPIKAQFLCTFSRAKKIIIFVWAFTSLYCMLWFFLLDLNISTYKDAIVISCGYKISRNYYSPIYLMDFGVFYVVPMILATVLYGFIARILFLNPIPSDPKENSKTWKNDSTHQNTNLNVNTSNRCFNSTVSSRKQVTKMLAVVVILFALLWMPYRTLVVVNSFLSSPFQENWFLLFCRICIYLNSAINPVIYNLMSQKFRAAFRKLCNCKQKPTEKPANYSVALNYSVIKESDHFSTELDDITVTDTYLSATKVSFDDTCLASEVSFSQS
Chain of Progesterone receptor (Homo sapiens) (P06401 whole entry, looked up): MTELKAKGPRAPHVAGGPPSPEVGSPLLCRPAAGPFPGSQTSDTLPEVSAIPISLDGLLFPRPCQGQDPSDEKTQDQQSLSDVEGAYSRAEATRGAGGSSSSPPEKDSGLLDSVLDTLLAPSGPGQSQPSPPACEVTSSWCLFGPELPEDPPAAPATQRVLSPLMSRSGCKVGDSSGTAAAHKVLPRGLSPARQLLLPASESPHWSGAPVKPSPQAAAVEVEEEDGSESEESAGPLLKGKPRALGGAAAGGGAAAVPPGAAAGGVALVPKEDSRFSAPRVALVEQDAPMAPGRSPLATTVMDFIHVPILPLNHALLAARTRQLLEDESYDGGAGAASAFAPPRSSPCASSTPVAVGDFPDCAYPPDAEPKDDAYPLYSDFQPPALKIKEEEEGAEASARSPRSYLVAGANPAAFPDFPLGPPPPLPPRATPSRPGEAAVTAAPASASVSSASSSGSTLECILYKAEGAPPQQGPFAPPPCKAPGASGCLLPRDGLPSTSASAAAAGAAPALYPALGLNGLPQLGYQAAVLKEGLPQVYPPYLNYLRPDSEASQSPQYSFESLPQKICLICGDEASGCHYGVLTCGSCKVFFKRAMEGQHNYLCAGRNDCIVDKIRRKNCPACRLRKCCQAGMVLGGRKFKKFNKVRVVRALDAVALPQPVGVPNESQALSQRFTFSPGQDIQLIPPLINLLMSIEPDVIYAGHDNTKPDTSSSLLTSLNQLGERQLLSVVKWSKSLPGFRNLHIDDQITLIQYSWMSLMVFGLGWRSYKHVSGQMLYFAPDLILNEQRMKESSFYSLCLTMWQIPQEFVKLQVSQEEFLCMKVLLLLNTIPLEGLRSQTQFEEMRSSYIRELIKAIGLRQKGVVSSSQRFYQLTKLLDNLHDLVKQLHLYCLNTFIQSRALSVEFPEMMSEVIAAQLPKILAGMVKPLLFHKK
Chain of Androgen receptor (Homo sapiens) (P10275 whole entry, looked up): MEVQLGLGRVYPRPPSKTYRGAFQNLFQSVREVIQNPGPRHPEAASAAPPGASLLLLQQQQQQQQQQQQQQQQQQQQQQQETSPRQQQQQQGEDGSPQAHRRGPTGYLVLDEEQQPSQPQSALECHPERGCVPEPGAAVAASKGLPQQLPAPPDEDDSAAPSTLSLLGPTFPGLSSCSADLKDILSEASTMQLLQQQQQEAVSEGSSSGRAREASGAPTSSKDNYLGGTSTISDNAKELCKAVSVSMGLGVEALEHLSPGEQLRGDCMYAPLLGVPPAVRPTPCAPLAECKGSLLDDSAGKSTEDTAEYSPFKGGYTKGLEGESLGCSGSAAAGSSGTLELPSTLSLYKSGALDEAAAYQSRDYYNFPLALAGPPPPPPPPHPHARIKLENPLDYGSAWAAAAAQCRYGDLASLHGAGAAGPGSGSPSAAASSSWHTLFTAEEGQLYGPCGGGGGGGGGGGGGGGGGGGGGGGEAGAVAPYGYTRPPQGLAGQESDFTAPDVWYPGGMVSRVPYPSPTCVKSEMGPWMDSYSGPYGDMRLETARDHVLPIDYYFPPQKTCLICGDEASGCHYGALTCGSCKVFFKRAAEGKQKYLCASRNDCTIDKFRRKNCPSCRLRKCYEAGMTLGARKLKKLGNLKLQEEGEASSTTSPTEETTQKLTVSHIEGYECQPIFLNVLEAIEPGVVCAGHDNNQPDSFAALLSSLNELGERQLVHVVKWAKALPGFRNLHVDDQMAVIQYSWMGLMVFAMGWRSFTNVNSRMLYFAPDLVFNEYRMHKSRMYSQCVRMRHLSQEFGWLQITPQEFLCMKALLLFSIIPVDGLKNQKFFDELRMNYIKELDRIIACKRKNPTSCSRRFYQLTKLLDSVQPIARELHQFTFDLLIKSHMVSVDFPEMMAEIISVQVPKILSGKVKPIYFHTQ

On to `CCCCC(CC)CN` (stereo not drawn), for which the Potency entry in [1], in assay [2], in assay [3], in assay [4], in [5] and in assay [6] was “inactive” each time. Moreover, the Potency entry in assay [7], in assay [8], in [10], in assay [11], in assay [12] and in [13] was “inactive” each time. The Potency result in assay [14], in [15], in assay [16], in [17], in [18] and in [19] was “inactive” in each case. The compound was called inactive in assay [9].
In the case of `C=Cc1ccc(S(=O)(=O)O)cc1`, the Potency in assay [1] was 61.1 µM (active). Further, the Potency entry in [2], in assay [3], in [4], in assay [5], in assay [7] and in assay [8] was “inactive” each time. Besides, the Potency result in [11], in [12], in assay [13], in assay [14], in [15] and in assay [16] was “inactive” each time. Also, the Potency entry in assay [17], in assay [18] and in assay [19] was “inactive” in each case. In addition, the call in assay [9] was inactive.
For `CC(C)C=O`, the Potency entry in assay [1], in assay [2], in [3], in [4], in [5] and in [7] was “inactive” throughout. Further, the Potency entry in assay [10], in assay [11], in [12], in [13], in assay [14] and in assay [15] was “inactive” throughout. Moreover, the Potency result in assay [16], in [17], in [18] and in assay [19] was “inactive” each time. Besides, the result in [9] and in assay [20] was inactive.
Regarding `O=C1c2ccccc2C(=O)C1c1ccc(Br)cc1`, the Potency entry in [1], in assay [2], in assay [3], in assay [4], in assay [5] and in assay [6] was “inactive” throughout. Moreover, the Potency entry in assay [7], in [8], in assay [10], in assay [11], in assay [12] and in [14] was “inactive” in each case. The Potency result in assay [15], in assay [16], in [17], in assay [18] and in assay [19] was “inactive” throughout. In assay [9], the compound was classed as inactive.
On to `CCOC(=O)OC(C)OC(=O)[C@@H]1N2C(=O)[C@@H](NC(=O)[C@H](N)c3ccccc3)[C@H]2SC1(C)C` (stereo partly drawn), for which the Potency result in [1], in assay [2], in assay [3], in assay [4], in [5] and in assay [7] was “inactive” each time. Also, the Potency result in assay [10], in assay [11], in assay [12], in assay [13], in assay [14] and in assay [15] was “inactive” in each case. Also, the Potency entry in assay [16], in [17], in assay [18] and in assay [19] was “inactive” throughout. The compound was called inactive in assay [9] and in assay [20].
Consider `CCCCCCCCN`, for which the Potency result in assay [1], in [2], in assay [3], in [4], in [5] and in assay [7] was “inactive” each time. Further, the Potency entry in [10], in assay [11], in [12], in assay [13], in assay [14] and in assay [15] was “inactive” each time. Besides, the Potency entry in assay [16], in [17], in assay [18] and in [19] was “inactive” throughout. The compound was called inactive in [9] and in [20].
On to `Nc1ncnc2c1ncn2[C@H]1CC[C@@H](CO)O1`, for which the Potency result in assay [1], in assay [2], in assay [3], in assay [4], in assay [5] and in [7] was “inactive” in each case. The Potency entry in assay [8], in assay [10], in [11], in [12], in assay [13] and in [14] was “inactive” in each case. Moreover, the Potency result in assay [15], in [16], in [17], in [18] and in assay [19] was “inactive” each time. The compound was called inactive in assay [9] and in assay [20].
For `CCC(C)COC(=O)CC(C)C` (stereo not drawn), the Potency result in assay [1], in assay [2], in [3], in assay [4], in assay [8] and in assay [10] was “inactive” each time. For the same compound, the Potency result in assay [11], in [12], in [16], in assay [17], in assay [18] and in assay [19] was “inactive” each time. The values for the Potency in assay [5] and in assay [14] were 30.6 µM (active) and 9.69 µM (active), respectively. Further, the result in assay [9] and in assay [20] was inactive.

For the origin of these results see PubChem BioAssay (Tox21).
